6 compounds from PubChem BioAssay (NCATS) can be followed below.

Test [1] can be described thus: qHTS Assay for Identifying Gametocytocidal Compounds (AID 743244).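 For max response: % is set by controls: 0 for no effect and ±100 for the full control effect; actives lower the fluorescent signal which means gametocytes are killed.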 Note: potency is the fitted concentration of half-maximal effect. The settings on record: P. falciparum 3D7 stage III-V gametocytes, alamarBlue, 72 h; max response: stronger effect = lower value. Put shortly:
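A resazurin-based viability read-out was applied to mature P. falciparum gametocytes: 72 h compound treatment, then 24 h dye incubation, with falling fluorescence signalling gametocytocidal effect.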
For orientation: In qHTS, concentration-response curves come from the screen itself.

The nature of test [2]: qHTS profiling for inhibitors of Plasmodium falciparum (3D7) proliferation (AID 743322; call rule not given here;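 note: infected erythrocytes exposed to compound for 72 h before lysis; 100% = DMSO vehicle wells and 0% = 0.29 µM artemisinin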). The settings on record: P. falciparum 3D7 proliferation; at 28.7 µM (top of the series) unless noted. Put shortly: (§1)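 Parasite DNA was quantified by SYBR Green I fluorescence (ex 485, em 535 nm) after overnight lysis in saponin/Triton buffer at room temperature. Cultures at 0.3% parasitemia and 2.5% hematocrit were first exposed to compound for 72 h at 37 C; signals were normalised to artemisinin (0.29 uM) and vehicle wells.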

Test [3] is described as follows: qHTS profiling for inhibitors of Plasmodium falciparum (DD2) proliferation (AID 743323; call rule not given here). The conditions noted are these: lower = more inhibition; at 28.7 µM (top of the series) unless noted. Put shortly:
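Parasite proliferation measured via DNA-dye fluorescence, as uninfected erythrocytes lack DNA. Cultures at 0.3% parasitemia and 2.5% hematocrit incubated 72 h with compound; signal scaled between vehicle and 0.29 uM artemisinin wells.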

The nature of test [4]: qHTS profiling for inhibitors of Plasmodium falciparum (HB3) proliferation (AID 743324).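 Note: 100% = DMSO vehicle wells and 0% = artemisinin-treated control wells.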 The settings on record: Plasmodium falciparum HB3 blood-stage proliferation; at 28.7 µM (top of the series) unless noted. The method, boiled down:
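SYBR Green fluorescence (485 ex/535 em) of lysed cultures, incubated overnight at room temperature in the dark, quantifies parasite DNA. Infected erythrocytes at 0.3% parasitemia and 2.5% hematocrit were exposed 72 h; values normalized to DMSO and 0.29 uM artemisinin controls.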

Test [5] in a line: qHTS profiling of the MIPE4 collection as inhibitors of Plasmodium falciparum (3D7) proliferation (AID 743344; call rule not given here;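 note: scaled between DMSO vehicle wells and 0.29 µM artemisinin as full inhibition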). The conditions noted are these: P. falciparum 3D7 in erythrocytes, SYBR Green DNA fluorescence, 72 h; at 28.5 µM (top of the series) unless noted. Put shortly: as §1
Test [6] can be described thus: qHTS profiling of the MIPE4 collection as inhibitors of Plasmodium falciparum (DD2) proliferation (AID 743345; call rule not given here). The conditions noted are these: P. falciparum Dd2 in erythrocytes, SYBR Green DNA, 72 h; at 28.5 µM (top of the series) unless noted. The method, boiled down:
as §1

Test [7] is described as follows: qHTS profiling of the MIPE4 collection as inhibitors of Plasmodium falciparum (DD2) proliferation (Rep 2) (AID 743346; call rule not given here). The conditions noted are these: P. falciparum Dd2 in erythrocytes, SYBR Green DNA, 72 h; at 28.5 µM (top of the series) unless noted. The method, boiled down:
as §1

Test [8] can be described thus: qHTS profiling of the MIPE4 collection as inhibitors of Plasmodium falciparum (HB3) proliferation (AID 743347; call rule not given here;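 note: plate controls were DMSO vehicle wells for no effect and artemisinin wells for full effect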). The conditions noted are these: P. falciparum HB3 in erythrocytes, SYBR Green DNA, 72 h; at 28.5 µM (top of the series) unless noted. The method, boiled down: as §1
A short description of test [9]: High-throughput drug toxicity screening in the BPDCN cell line Gen2.2 (AID 1224824; call rule not given here;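 note: cells exposed to compounds for 48 h before reading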). The settings on record: Gen2.2 BPDCN cells; at 45.8 µM (top of the series) unless noted. The method, boiled down: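 Gen2.2 cells (500/well) in phenol red-free RPMI with 10% FBS were exposed to compounds for 48 h at 37 °C, 5% CO2. Viability was read by CellTiter-Glo luminescence and normalized to DMSO (100%) and 9.2 uM bortezomib (0%).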

Test [10] is described as follows: High-throughput drug toxicity screening in the BPDCN cell line Cal-1 (AID 1224825; call rule not given here). The settings on record: Cal-1 BPDCN cell viability, qHTS; at 45.8 µM (top of the series) unless noted. The method, boiled down: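 Percent activity derived from CellTiter-Glo luminescence, scaling DMSO to 100% and 9.2 uM final bortezomib to 0%. BPDCN Cal-1 cells (500/well, RPMI plus 10% FBS) incubated with compounds 48 hours at 37C before reading.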

Test [11] is described as follows: qHTS assay for measurement of the activity of small molecule inhibitors on Zika virus induced Caspase-3 activity in human iPSC derived neural progenitor cells (hNPCs) (AID 1224857). Note: % of control where 0% means no effect; nearly all actives have a fitted effect of over 65% in size. Put shortly:
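Quantitative HTS format: human iPSC neural progenitors, 1 h compound pretreatment, ZIKV 2 FFU/cell for 6 h at 37 C. Percent inhibition derived from luminescent caspase-3/7 signal between uninfected and infected controls.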

Test [12] is described as follows: qHTS assay for measurement of the activity of small molecule inhibitors on Zika virus induced Caspase-3 activity in human astrocytoma cells (AID 1224859).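 Note: plate controls were ZIKV-infected untreated cells for no effect and uninfected cells for full effect.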 Put shortly:
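Readout is luminescence from Caspase-Glo 3/7 added after a 6 h ZIKV infection (2 FFU/cell) of compound-pretreated (1 h) SNB-19 cells; data expressed as % inhibition versus uninfected and infected wells.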

A short description of test [13]: qHTS Screen of the MIPE 4.0 Collection Against Ewings Sarcoma (RDES) (AID 1259252). Note: nearly all actives have a fitted effect of over 35% in size. Note: potency is the fitted concentration of half-maximal effect. The method, boiled down: (§2)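 After a 4 h attachment period in RPMI/5% FBS, cells were pin-dosed with test compounds; DMSO served as negative and 9.2 uM bortezomib (final) as positive control. Luminescent CellTiter-Glo signal at 48 h defined viability.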
The nature of test [14]: qHTS Screen of the MIPE 4.0 Collection Against Ewings Sarcoma (TC71) (AID 1259253). Note: nearly all actives have a fitted effect of over 40% in size. Note: potency is the fitted concentration of half-maximal effect. Put shortly: as §2
Test [15] in a line: qHTS Screen of the MIPE 4.0 Collection Against Ewings Sarcoma (EW8) (AID 1259255).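 For viability: 100% = DMSO-treated cells and 0% = medium-only wells without cells.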 Note: nearly all actives have a fitted effect of over 35% in size. Note: potency is the fitted concentration of half-maximal effect. Put shortly: as §2

“And” between values parts separate entries of the source, which are not always exact repeats. Equal entries are not always repeated. Inconclusive results are not listed. The source made the active and inactive calls. Unless noted, calls come from the whole dose curve; as a rule, active = well fitted curve in the direction sought with a large enough effect; inconclusive = small, poorly fitted or top-dose-only effect, or another doubt; inactive = no such curve, though single readings can be large; an effect the other way counts as inactive or inconclusive.

For `OCCn1cc(-c2cnc3nnn(Cc4ccc5ncccc5c4)c3n2)cn1`, the Potency in test [1] was 29.6 µM (active). In addition, the remaining parasite growth % (stronger effect = lower value) in test [2] is 81.8%. In addition, the activity, percent of control in test [3] amounted to 86.8%. The remaining proliferation (% of control), lower = more inhibition in [4] came out at 64.7%. Besides, the parasite growth, % of DMSO control in [5] was 56.6%. In [6], this compound yielded a parasite growth remaining, % of DMSO control (lower = more inhibition) of 94.4%. The compound further yielded a parasite growth, % of control (lower = inhibition) in test [7] of 56.8%. Further, in test [8], the growth, % of control turned out to be 47.5%. The cell viability, % of control (lower = more cytotoxic) in test [9] came to 140%. Moreover, the viability (% of control) in test [10] is 89.8%. Moreover, the Potency entry in test [11], in test [12], in test [13], in [14] and in [15] was “inactive” throughout.
For the compound `O=C(C=Cc1ccc(/C=C/C(=O)Nc2ccc(C3=NCCN3)cc2)cc1)Nc1ccc(C2=NCCN2)cc1`, the max response in [1] was 6.08% (inactive). For the same compound, the remaining parasite growth % (stronger effect = lower value) in test [2] stood at 15.9%. This compound gave an activity, percent of control in test [3] of 27.3%. For the same compound, in [4], the remaining proliferation (% of control), lower = more inhibition was found to be 10.9%. The parasite growth, % of DMSO control in test [5] was 25.9%. Further, in test [6], the parasite growth remaining, % of DMSO control (lower = more inhibition) is 39%. Besides, in test [7], the parasite growth, % of control (lower = inhibition) came out at 40.5%. In addition, the growth, % of control in test [8] was 54.9%. Moreover, the cell viability, % of control (lower = more cytotoxic) in [9] was 203%. Further, in test [10], the viability (% of control) was 104%. Also, the Potency result in test [11], in test [12], in test [13], in [14] and in test [15] was “inactive” in each case.
For the compound `Clc1ccc(Nc2nnc(Cc3ccncc3)c3ccccc23)cc1`, the max response in test [1] is -0.822% (inactive) and -17.1% (inactive). The remaining parasite growth % (stronger effect = lower value) in test [2] was -0.114%. Also, the activity, percent of control in test [3] was 2.71%. In [4], this compound yielded a remaining proliferation (% of control), lower = more inhibition of 0.459%. Besides, in test [5], the parasite growth, % of DMSO control was 34.2%. Besides, the parasite growth remaining, % of DMSO control (lower = more inhibition) in [6] stood at 84.7%. In addition, the parasite growth, % of control (lower = inhibition) in test [7] was determined as 63.4%. This compound also gave a growth, % of control in test [8] of 53.1%. In test [9], the cell viability, % of control (lower = more cytotoxic) was determined as 117%. For the same compound, in test [10], the viability (% of control) stood at 68.2%. For the same compound, the Potency result in test [11] and in test [12] was “inactive” throughout. Further, the Potency was 2.96 µM (active) in test [13] and 20.9 µM (active) in test [14].
As for `COc1ccc(COc2cc3oc(=O)c4cc(C(C)O)ccc4c3cc2OC)cc1` (stereo not drawn), the max response in [1] was 29.9% (inactive). Moreover, in test [2], the remaining parasite growth % (stronger effect = lower value) was determined as 75.7%. In test [3], the activity, percent of control was determined as 22%. The compound also had a remaining proliferation (% of control), lower = more inhibition in [4] of 74.7%. Besides, the parasite growth, % of DMSO control in test [5] was 39.5%. The parasite growth, % of control (lower = inhibition) in test [7] came out at 27.3%. The growth, % of control in test [8] is 46.1%. The cell viability, % of control (lower = more cytotoxic) in [9] is 14.7%. Moreover, the viability (% of control) in [10] amounted to 33.4%. Besides, the Potency entry in test [11] and in test [12] was “inactive” each time. Moreover, the Potency in test [13] was 13.2 µM (active); in test [14], 23.5 µM (active); in test [15] it was 20.9 µM (active).
On to `CCn1c(-c2nonc2N)nc2c(C#CC(C)(C)O)ncc(OC[C@H]3CCCNC3)c21`, for which the Potency in test [1] is 23.5 µM (active); in test [13], 23.5 µM (active); in test [14] it was 18.7 µM (active); in [15] it was 23.5 µM (active). For the same compound, the remaining parasite growth % (stronger effect = lower value) in test [2] was 5.66%. The activity, percent of control in test [3] was found to be 2.74%. Also, the remaining proliferation (% of control), lower = more inhibition in test [4] was found to be 2.14%. For the same compound, the parasite growth, % of DMSO control in test [5] came to 5.72%. Further, in [6], the parasite growth remaining, % of DMSO control (lower = more inhibition) stood at 11.8%. This compound came in with a parasite growth, % of control (lower = inhibition) in [7] of 13.9%. In test [8], this compound came in with a growth, % of control of 3.2%. In [9], the cell viability, % of control (lower = more cytotoxic) was found to be 64.9%. Moreover, the viability (% of control) in test [10] worked out at 8.62%. Also, the Potency result in [11] and in test [12] was “inactive” in each case.
Take `CC(C)OC(=O)C1=CN(C(=O)c2ccc(F)c(F)c2)CC(C)(C)c2c1[nH]c1ccccc21`: the max response in test [1] is 18.7% (inactive). Besides, the remaining parasite growth % (stronger effect = lower value) in test [2] was 15.1%. The same compound gave an activity, percent of control in test [3] of 36.4%. In test [4], this compound came in with a remaining proliferation (% of control), lower = more inhibition of 29.3%. This compound also showed a parasite growth, % of DMSO control in test [5] of 51.5%. In test [6], this compound returned a parasite growth remaining, % of DMSO control (lower = more inhibition) of 44.6%. Further, the parasite growth, % of control (lower = inhibition) in test [7] was 66.4%. The same compound registered a growth, % of control in test [8] of 46.5%. Also, the cell viability, % of control (lower = more cytotoxic) in [9] was found to be 115%. The viability (% of control) in [10] was 108%. For the same compound, the Potency entry in [11], in test [12], in [13], in test [14] and in test [15] was “inactive” each time.
